# Assay outcomes deposited in PubChem by National Center for Advancing Translational Sciences (NCATS).
# Rows were chosen to be rich in hits. Some 19% of all compounds tested hit in one or more screens of this group.
# Gal4-VP16 FLuc: VP16 counterscreen qHTS for inhibitors of ROR gamma transcriptional activity; Drosophila S2 Gal4-VP16 UAS-luciferase, luminescence, 20 h; 310,000 compounds, 3.5% hits; Potency, µM (top dose mostly 53.6 µM), for inactives: at the top dose activity, negative = inhibition, usual class: inhibitors; AID 2546, 2010;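 further: Gal4-VP16 expression switched on by copper sulfate through the metallothionein promoter; nearly all actives have a fitted effect of over 50% in size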
# DT40 TDP1 CPT: qHTS for Inhibitors of human tyrosyl-DNA phosphodiesterase 1 (TDP1): qHTS in cells in presence of CPT; AID 686979, 2013; chicken DT40 Tdp1-/-;hTDP1 cells + 20 nM CPT, ATP luminescence, 48 h; Potency, µM (series often up to 46.2 µM), for inactives: at the top dose activity change, negative = growth inhibition, usual class: inhibitors; 420,000 compounds, 12% hits; further: nearly all actives have a fitted effect of over 55% in size
#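 Cell growth measured by CellTiter-Glo luminescence after a minimum 48 h, 37 C compound exposure with 20 nM CPT in Tdp1-knockout DT40 cells stably expressing hTDP1, seeded 400/well; qHTS titration format.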
# TDP1 cell noCPT: qHTS for Inhibitors of human tyrosyl-DNA phosphodiesterase 1 (TDP1): qHTS in cells in absence of CPT; DT40 Tdp1-/- hTDP1 cells, no CPT, ATP luminescence, 48 h; Potency, µM (titrated, usually from 46.2 µM), inactives show top-dose activity change, negative = growth inhibition, usual class: inhibitors; 420,000 compounds, 15% hits; AID 686978, 2013; further: nearly all actives have a fitted effect of over 55% in size
#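 No-CPT arm: Tdp1-/-;hTDP1 DT40 cells (400/well) plus compounds, incubated ≥48 hr at 37 °C. Readout CellTiter-Glo luminescence.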
# RORgamma inh: qHTS for inhibitors of ROR gamma transcriptional activity; Nuclear receptor ROR-gamma (Mus musculus), P51450; Drosophila S2 Gal4-RORgamma UAS-luciferase reporter, 20 h; Potency, µM (highest dose often 53.6 µM), without a hit: top-dose activity change, negative = inhibition, actives largely listed as inhibitors; 310,000 compounds, 5.4% hits; AID 2551, 2010; further: nearly all actives have a fitted effect of over 60% in size
# Target sequence (P51450 whole entry, looked up, the tested form may be a part): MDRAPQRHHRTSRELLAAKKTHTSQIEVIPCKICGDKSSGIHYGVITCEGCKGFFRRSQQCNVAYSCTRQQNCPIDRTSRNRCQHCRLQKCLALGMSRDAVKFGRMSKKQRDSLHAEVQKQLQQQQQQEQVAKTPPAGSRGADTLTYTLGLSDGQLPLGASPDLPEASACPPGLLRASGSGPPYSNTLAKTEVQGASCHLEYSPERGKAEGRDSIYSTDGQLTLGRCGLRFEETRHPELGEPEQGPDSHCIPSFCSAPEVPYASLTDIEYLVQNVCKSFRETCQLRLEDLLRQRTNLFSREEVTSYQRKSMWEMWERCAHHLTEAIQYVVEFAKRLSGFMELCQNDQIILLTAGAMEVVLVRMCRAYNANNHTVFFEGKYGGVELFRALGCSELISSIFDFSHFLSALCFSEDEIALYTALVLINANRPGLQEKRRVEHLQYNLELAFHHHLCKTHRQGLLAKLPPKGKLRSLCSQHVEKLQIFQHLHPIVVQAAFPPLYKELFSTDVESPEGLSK
#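 Read-out: Photinus luciferase luminescence; inhibitors lower reporter signal. Insect Schneider cells with Gal4-ROR gamma fusion under metallothionein promoter, UAS reporter; 700 uM final copper sulfate induction, 20 hr, ambient temperature.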
# TDP1 block: qHTS Assay for Inhibitors of Tyrosyl-DNA Phosphodiesterase (TDP1); recombinant TDP1, AlphaScreen DNA substrate cleavage; Tyrosyl-DNA phosphodiesterase 1 (Homo sapiens), Q9NUW8; Potency, µM (doses to about 130 µM), for inactives: at the top dose activity change, negative = inhibition, hits mostly inhibitors; AID 485290, 2010; 350,000 compounds, 0.28% hits; further: nearly all actives have a fitted effect of over 40% in size
#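 AlphaScreen read-out: signal falls as enzyme removes the 3' tyrosine-FITC from a 5'-biotinylated DNA oligo (15 nM, 5 min, RT). Enzyme was E. coli-made recombinant Tdp1 at 1 nM, exposed to compound for 15 min beforehand; beads 10 ug/ml, 10 min.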
# Starred values were filed as active, the others as inactive; ? = inconclusive; nt = not tested or not shown; [ ] = dose if it differs, or a comment. The call rests on the fitted dose curve; in most records, active means well fitted curve in the direction sought with a large enough effect; inconclusive means small, poorly fitted or top-dose-only effect, or another doubt; inactive means no such curve, though single readings can be large; an effect the other way counts as inactive or inconclusive. On the % scale 0 is the no-effect control and ±100 the full control effect; potency means the concentration at half of the fitted maximal effect.
SMILES,Gal4-VP16 FLuc,DT40 TDP1 CPT,TDP1 cell noCPT,RORgamma inh,TDP1 block
CCc1nc2ccc(C(=O)NCCC(C)C)cn2c1N(CC)CCOC,nt,?,21µM*,nt,nt
Cc1cccc(C)c1NC(=S)N(Cc1ccccc1)Cc1cccnc1,12%,10%,-17%,?,7%
O=C(Nc1cccc2ncccc12)c1ccc(-c2ccc(Br)cc2)o1,-1%,18µM*,23µM*,30%,0%
COc1ccc(OC(=O)c2cccnc2)cc1,4%,-4%,-21%,-22%,-2%
COCCCN=C1NN=C(c2cc(C)n(-c3ccccc3F)c2C)CS1,-28%,16µM*,8.2µM*,-2%,9%
Fc1ccc(-c2nnc(CN3CCN(c4ncc(C(F)(F)F)cc4Cl)CC3)o2)cc1,nt,13µM*,15µM*,-4%[0.365 µM],-1%
COC(=O)c1c(C)[nH]c(C)c1C(=O)c1ccccc1Cc1ccccc1,2%,40µM*,7.3µM*,8%,18%[56.1 µM]
CCOC(=O)c1nc(Nc2ccc(C)cc2)c2ccccc2n1,16%,21µM*,13µM*,?,4%
COc1cc(/C=N/NC(=O)c2c(C)nc3ccc(Cl)cn23)cc(OC)c1OC,-5%,?,?,?,nt
O=C(NC1CCCCC1)c1ccc(S(=O)(=O)c2ccccc2Cl)c([N+](=O)[O-])c1,?,nt,nt,-6%,-2%
Nc1nc(Cl)cc(Sc2ccc3ccccc3c2)n1,16%,15µM*,23µM*,-10%,-1%
Cc1ccccc1NC(=S)NCCSc1ccc(Cl)cc1,?,?,18µM*,2.2µM*,0%
CCCCc1n[nH]c(=S)n1Cc1ccccc1,16µM*,-2%,-24%,4µM*,0%
COc1ccc(-c2c(-c3ccc(OCC(=O)NN)cc3O)n[nH]c2C)cc1OC,2%,5%,-10%,-27%,nt
O=c1c2ccccc2ncn1Cc1cccc2ccccc12,9%,?,-13%,41%,5%
O=C(CNC(=O)c1ccc(Cl)cc1Cl)NCc1ccccn1,nt,-1%,-1%,nt,1%
CCCCC[C@H](O)/C=C/C=C/C=C/[C@@H](O)C/C=C\CCCC(=O)O,-13%,nt,nt,-40%,4%
COc1ccccc1Cc1c(-c2ccc(C)cc2)nc2ccc(Br)cn12,nt,21µM*,23µM*,nt,nt
O=C(CCCN1C(=O)S/C(=C\c2ccccc2)C1=O)NNC(=O)c1ccccc1O,2.5µM*,12µM*,9.2µM*,0.45µM*,7%
C/C(=N\NC(=S)NCc1ccccc1)c1ccc(C#N)cc1,7.1µM*,-10%,7%,2.8µM*,5%
COc1ccc(OC)c(NC(=O)CSc2c3c(nc4cc(Cl)ccc24)CCCC3)c1,nt,?,23µM*,nt,4%
CC(=O)Nc1cccc(C(=O)/C=C/c2ccc(N(C)C)cc2)c1,6%,3%,?,?,-13%
CCOc1ccc(NS(=O)(=O)c2ccc(NC(=O)c3cccnc3)c(OC)c2)cc1,-6%,-10%,-20%,16%,3%
